Among the data in PubChem BioAssay (NCATS) are Potency and outcome values, retold here.

Values without a mark were called inactive. Results filed as inconclusive are left out. Activity calls are given as the source filed them. Unless noted, calls come from the whole dose curve; as a rule, active = well fitted curve in the direction sought with a large enough effect; inconclusive = small, poorly fitted or top-dose-only effect, or another doubt; inactive = no such curve, though single readings can be large; an effect the other way counts as inactive or inconclusive.

Test [1] addresses Luciferin 4-monooxygenase (Photinus pyralis) (UniProt P08659). Kind of test: Biochemical firefly luciferase enzyme assay for NPC (AID 624030).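 Note: purified P. pyralis luciferase at 10 nM with luciferin and ATP substrate; nearly all actives have a fitted effect of over 70% in size.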 In short, it runs like this:
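Purified P. pyralis luciferase at 10 nM in 50 mM Tris Acetate (final), luminescence read within 5 minutes of enzyme addition to compounds. Activity normalised to PTC124 versus DMSO; concentration-response curves classed by r2, magnitude and activity.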

Test [2] in a line: S16 Schwann cell PMP22 intronic element firefly luciferase assay (AID 624032). Note: nearly all actives have a fitted effect of over 30% in size. Note: potency is the fitted concentration of half-maximal effect. A digest of the protocol:
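Rat S16 Schwann cells stably carrying firefly luciferase driven by a PMP22 intronic element, in 10% FBS, treated 24 h at 37 C. ONE-Glo luminescence normalized to PTC124 control and DMSO (0%); curves classed by r2, magnitude and activity.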

The subject of the next test is 7G8. Kind of test: qHTS profiling for inhibitors of Plasmodium falciparum proliferation (AID 504749). Note: nearly all actives have a fitted effect of over 60% in size. Note: potency is the fitted concentration of half-maximal effect. Conditions: P. falciparum in erythrocytes, SYBR Green DNA, 72 h; series mostly up to 12.8 µM. In short, it runs like this: (§1)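 P. falciparum-infected erythrocytes (0.3% parasitemia, 2.5% hematocrit) incubated with compound 72 h at 37 C, 5% CO2. Parasite DNA detected by SYBR Green after lysis, overnight at room temperature; normalised to 0.29 uM artemisinin and DMSO.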

The subject of a further test is DFO2036. The test is described as above. As to conditions: P. falciparum in erythrocytes, SYBR Green DNA, 72 h; series mostly up to 12.8 µM. In short, it runs like this:
as §1

A further test relates to DIV14. Described as above. As to conditions: P. falciparum in erythrocytes, SYBR Green DNA, 72 h; series mostly up to 12.8 µM. In short, it runs like this: as §1
The next test has as its system GB4. Described as above. As to conditions: P. falciparum in erythrocytes, SYBR Green DNA, 72 h; series mostly up to 12.8 µM. In short, it runs like this: as §1
Another test deals with W2. The description is as above. Conditions: P. falciparum in erythrocytes, SYBR Green DNA, 72 h; series mostly up to 12.8 µM. In short, it runs like this: as §1
Test [3] has as its target Glucocorticoid receptor (Homo sapiens) (UniProt P04150). Kind of test: GR-GFP Redistribution (AID 450;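 active = compounds whose dose series gives a full or clear partial fitted curve of increased nuclear translocation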; note: potency is the fitted concentration of half-maximal effect). Conditions: U2OS GR-GFP nuclear translocation, laser cytometry, 2 h.
The target of test [4] is Mitogen-activated protein kinase 10 (Mus musculus) (UniProt Q61831). Kind of test: JNK3 AlphaScreen Assay (AID 530; active = well fitted curve in either direction with a large enough effect, not every such curve was filed as active;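 note: kinase came from lysate of stimulated human HepG2 cells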; note: potency is the fitted concentration of half-maximal effect). A digest of the protocol: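 Pre-activated (IL-1β/TNFα) JNK3 in HepG2 lysates phosphorylates biotin-GST-cJun(1-79), 10 uM ATP; anti-phospho-cJun(Ser73) AlphaScreen read at room temperature, pH 7.6 Tris buffer. Compounds pre-incubated 15 min as titrations.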
On the technique in general: Bead proximity is the source of the signal in Alpha formats.

The target in test [5] is 3',5'-cyclic-AMP phosphodiesterase 4B (Homo sapiens) (UniProt Q07343). As to the kind of experiment: qHTS Assay for Inhibitors of PDE-IV (AID 607; active = well fitted activation curve with a large enough effect in the main read-out, with a control signal flat, not every such curve was filed as active). A digest of the protocol: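 Cell-based read-out of cAMP via a modified cyclic nucleotide-gated channel and membrane potential dye (535/590 nm) in HEK293 cells expressing PDE4 endogenously. Compounds tested up to 22.9 uM final; 100 uM RO 20-1724 reference.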
Sequence of 3',5'-cyclic-AMP phosphodiesterase 4B (Homo sapiens) (Q07343 whole entry, looked up): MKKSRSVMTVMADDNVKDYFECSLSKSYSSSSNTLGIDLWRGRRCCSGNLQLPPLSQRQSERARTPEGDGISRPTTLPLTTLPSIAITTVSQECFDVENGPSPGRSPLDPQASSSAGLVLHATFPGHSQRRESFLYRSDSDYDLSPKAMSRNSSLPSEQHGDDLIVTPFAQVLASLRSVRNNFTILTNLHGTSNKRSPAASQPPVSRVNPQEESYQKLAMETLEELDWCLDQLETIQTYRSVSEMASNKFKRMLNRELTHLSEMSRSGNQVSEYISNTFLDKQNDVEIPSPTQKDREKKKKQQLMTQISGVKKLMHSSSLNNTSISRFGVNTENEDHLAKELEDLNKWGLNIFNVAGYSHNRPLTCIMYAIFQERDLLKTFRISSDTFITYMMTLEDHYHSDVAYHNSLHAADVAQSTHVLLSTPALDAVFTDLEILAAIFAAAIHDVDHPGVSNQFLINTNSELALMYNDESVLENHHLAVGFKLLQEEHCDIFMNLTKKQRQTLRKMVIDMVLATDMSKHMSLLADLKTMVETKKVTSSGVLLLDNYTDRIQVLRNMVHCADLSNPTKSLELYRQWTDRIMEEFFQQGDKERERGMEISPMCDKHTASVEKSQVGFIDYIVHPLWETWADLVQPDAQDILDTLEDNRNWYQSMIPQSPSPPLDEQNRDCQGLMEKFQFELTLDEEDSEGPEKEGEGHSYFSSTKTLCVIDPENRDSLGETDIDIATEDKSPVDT
On the technique in general: qHTS replaces the single test concentration by a dilution series.

Test [6] in a line: S16 Schwann cell viability assay (CellTiter-Glo assay) (AID 624031).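 Note: native untransfected S16 rat Schwann cells; nearly all actives have a fitted effect of over 70% in size.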 In short, it runs like this:
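Concentration-effect curves come from CellTiter-Glo luminescence of S16 rat Schwann cells after 24 h compound exposure. Each reading was normalized to DMSO wells (0%) and wells without cells, and curves were ranked by r2 and response magnitude.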
(In general: ATP-based viability assays read luminescence as a measure of living cells.)

In test [7] the target is Glucocorticoid receptor (Homo sapiens) (UniProt P04150). As to the kind of experiment: GR-EFC Redistribution (AID 451; calls by dose curve; note: potency is the fitted concentration of half-maximal effect). Conditions: CHO-K1 GR-EFC translocation, beta-gal luminescence, 2 h. In short, it runs like this:
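CHO-K1 cells expressing nuclear EA and GR-ED fragments of b-gal; compounds titrated up to 46 uM final, 2 h at 37 C. GR nuclear translocation read as complemented b-gal luminescence after 1 h RT detection.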

In test [8] the target is Cytochrome P450 3A4 (Homo sapiens) (UniProt P08684). As to the kind of experiment: qHTS Assay for Inhibitors and Substrates of Cytochrome P450 3A4 (AID 884). Note: nearly all actives have a fitted effect of over 50% in size. A digest of the protocol:
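20 nM human CYP3A4 with 25 uM Luciferin-PPXE (at KM) in 200 mM KPO4, preincubated 10 min with compound; NADPH regeneration started a 60 min RT reaction. Luciferin detected by luminescence, normalized to 57 uM ketoconazole as full inhibition.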

In test [9] the target is Cytochrome P450 2D6 (Homo sapiens) (UniProt P10635). As to the kind of experiment: qHTS Assay for Inhibitors and Substrates of Cytochrome P450 2D6 (AID 891).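 Note: luciferin methyl ether substrate demethylated by CYP2D6 with NADPH regeneration; nearly all actives have a fitted effect of over 60% in size.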 In short, it runs like this:
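Human CYP2D6 (5 nM) with 30 uM Luciferin-ME EGE (at Km) in 100 mM KPO4, compound preincubated 10 min, then NADPH regeneration system for 60 min at room temperature. Luciferin read by luminescence; normalized to 1.43 uM quinidine.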

Test [10] addresses DNA dC->dU-editing enzyme APOBEC-3G (Homo sapiens) (UniProt Q9HC16). Kind of test: qHTS for inhibitors of Vif-A3G interactions: Validation (AID 588379). A digest of the protocol:
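HeLa cells stably expressing Vif and A3G-eYFP, 700 cells/well, incubated overnight at 37 deg C, then exposed to compound overnight at 37 deg C. Inhibition of Vif-mediated degradation read as increased yellow fluorescence (Ex 488/Em 500-530) by laser-scanning cytometry.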

Test [11] concerns the target Cytochrome P450 3A4 (Homo sapiens) (UniProt P08684). As to the kind of experiment: qHTS Assay for Activators of Cytochrome P450 3A4 (AID 885). Note: nearly all actives have a fitted effect of over 65% in size. In short, it runs like this:
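Signal was normalized against complete inhibition by 57 uM ketoconazole. The reaction used 20nM CYP3A4 with 25uM Luciferin-PPXE, 10-min compound preincubation and a 60-min NADPH-supported step at RT.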

A further test concerns CP215. As to the kind of experiment: qHTS profiling for inhibitors of Plasmodium falciparum proliferation (AID 504749). Note: nearly all actives have a fitted effect of over 60% in size. Note: potency is the fitted concentration of half-maximal effect. As to conditions: P. falciparum in erythrocytes, SYBR Green DNA, 72 h; series mostly up to 12.8 µM. A digest of the protocol:
as §1

Sequence of Cytochrome P450 3A4 (Homo sapiens) (P08684 whole entry, looked up): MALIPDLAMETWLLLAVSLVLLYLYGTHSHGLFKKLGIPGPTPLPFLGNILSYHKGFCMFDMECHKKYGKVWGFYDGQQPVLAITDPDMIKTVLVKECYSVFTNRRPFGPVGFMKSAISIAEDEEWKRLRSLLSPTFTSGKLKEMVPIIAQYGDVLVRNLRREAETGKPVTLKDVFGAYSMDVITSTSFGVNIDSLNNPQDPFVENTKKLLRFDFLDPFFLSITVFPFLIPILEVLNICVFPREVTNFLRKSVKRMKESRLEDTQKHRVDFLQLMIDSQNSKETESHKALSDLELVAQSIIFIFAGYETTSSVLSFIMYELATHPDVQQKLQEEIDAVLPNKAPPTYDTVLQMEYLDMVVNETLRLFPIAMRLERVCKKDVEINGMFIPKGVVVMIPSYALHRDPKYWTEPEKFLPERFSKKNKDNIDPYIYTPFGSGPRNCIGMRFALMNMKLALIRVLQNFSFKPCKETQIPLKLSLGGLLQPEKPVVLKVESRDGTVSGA
Sequence of Glucocorticoid receptor (Homo sapiens) (P04150 whole entry, looked up, the tested form may be a part): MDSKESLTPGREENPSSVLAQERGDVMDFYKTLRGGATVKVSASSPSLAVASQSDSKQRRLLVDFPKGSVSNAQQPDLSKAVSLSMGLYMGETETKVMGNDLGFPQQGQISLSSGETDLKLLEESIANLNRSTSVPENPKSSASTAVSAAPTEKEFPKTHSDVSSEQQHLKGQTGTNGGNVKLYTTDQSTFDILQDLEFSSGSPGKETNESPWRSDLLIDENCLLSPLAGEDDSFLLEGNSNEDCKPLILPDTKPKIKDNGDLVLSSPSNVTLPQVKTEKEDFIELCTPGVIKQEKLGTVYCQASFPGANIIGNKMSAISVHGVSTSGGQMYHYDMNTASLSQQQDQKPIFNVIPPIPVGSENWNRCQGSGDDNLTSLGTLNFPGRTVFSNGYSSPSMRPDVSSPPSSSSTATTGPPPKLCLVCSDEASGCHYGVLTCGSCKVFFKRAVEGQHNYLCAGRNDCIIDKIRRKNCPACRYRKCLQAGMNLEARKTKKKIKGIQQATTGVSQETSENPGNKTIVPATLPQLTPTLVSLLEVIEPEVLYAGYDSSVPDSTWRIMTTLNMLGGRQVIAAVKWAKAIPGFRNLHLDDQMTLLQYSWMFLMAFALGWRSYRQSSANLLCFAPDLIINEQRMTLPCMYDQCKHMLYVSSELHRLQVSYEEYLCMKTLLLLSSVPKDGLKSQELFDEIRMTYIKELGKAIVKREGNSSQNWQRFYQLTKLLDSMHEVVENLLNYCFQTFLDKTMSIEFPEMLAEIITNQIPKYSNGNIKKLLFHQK
Sequence of Luciferin 4-monooxygenase (Photinus pyralis) (P08659 whole entry, looked up): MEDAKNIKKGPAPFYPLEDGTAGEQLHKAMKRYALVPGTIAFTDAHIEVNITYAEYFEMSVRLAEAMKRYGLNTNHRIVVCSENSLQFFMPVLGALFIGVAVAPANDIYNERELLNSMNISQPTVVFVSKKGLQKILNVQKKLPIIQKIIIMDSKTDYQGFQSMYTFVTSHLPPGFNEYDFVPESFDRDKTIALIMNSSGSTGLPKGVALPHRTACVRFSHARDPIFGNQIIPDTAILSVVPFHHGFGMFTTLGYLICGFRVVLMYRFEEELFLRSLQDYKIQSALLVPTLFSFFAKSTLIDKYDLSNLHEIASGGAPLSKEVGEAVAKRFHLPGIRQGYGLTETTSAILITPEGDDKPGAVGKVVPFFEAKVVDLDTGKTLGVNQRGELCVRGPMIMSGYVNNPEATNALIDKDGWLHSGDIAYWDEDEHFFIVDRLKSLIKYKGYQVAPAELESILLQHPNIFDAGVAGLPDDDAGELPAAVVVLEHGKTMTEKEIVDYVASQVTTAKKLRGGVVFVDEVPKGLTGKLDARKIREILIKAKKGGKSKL
Sequence of Cytochrome P450 2D6 (Homo sapiens) (P10635 whole entry, looked up): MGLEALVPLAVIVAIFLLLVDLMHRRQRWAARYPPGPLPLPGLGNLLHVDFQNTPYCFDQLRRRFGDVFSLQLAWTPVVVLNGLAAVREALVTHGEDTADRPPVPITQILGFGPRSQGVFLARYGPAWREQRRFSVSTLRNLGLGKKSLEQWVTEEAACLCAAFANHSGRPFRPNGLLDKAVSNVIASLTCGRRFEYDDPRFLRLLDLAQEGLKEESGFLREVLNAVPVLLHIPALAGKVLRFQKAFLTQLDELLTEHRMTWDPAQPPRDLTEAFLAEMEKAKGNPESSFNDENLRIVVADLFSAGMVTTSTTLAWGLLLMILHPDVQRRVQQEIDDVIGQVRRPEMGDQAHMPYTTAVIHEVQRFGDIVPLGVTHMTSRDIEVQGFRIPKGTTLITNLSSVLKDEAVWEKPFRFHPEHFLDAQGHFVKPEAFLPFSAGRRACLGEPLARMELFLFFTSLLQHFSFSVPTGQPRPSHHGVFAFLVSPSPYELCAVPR
Sequence of DNA dC->dU-editing enzyme APOBEC-3G (Homo sapiens) (Q9HC16 whole entry, looked up): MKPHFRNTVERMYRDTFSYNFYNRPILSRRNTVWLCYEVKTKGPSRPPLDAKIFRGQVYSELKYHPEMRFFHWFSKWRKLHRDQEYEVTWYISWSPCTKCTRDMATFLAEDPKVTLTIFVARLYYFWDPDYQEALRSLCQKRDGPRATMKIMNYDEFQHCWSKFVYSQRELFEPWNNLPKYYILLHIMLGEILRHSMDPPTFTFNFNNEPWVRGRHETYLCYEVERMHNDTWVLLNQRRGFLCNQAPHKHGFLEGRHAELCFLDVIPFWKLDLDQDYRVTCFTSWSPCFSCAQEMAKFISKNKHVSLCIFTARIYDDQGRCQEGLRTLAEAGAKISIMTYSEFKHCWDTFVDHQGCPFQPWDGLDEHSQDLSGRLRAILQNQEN

In the case of `COc1ccc2cc1Oc1ccc(cc1)CC1c3c(cc4c(c3Oc3cc5c(cc3OC)CCN(C)C5C2)OCO4)CCN1C` (stereo not drawn), the Potency result in test [1] and in test [2] was “inactive” throughout. Further, the Potency was 2.24 µM (active) in the test on 7G8; 7.94 µM (active) in the test on DFO2036; 5.36 µM (active) with DIV14; 6.75 µM (active) in the test on GB4; 1.9 µM (active) in the test on W2.
On to `C=Cc1c(C)c2cc3nc(cc4[nH]c(cc5nc(cc1[nH]2)C(C)=C5CCC(=O)O)c(CCC(=O)OC)c4C)[C@@]1(C)C3=CC=C(C(=O)OC)[C@H]1C(=O)OC` (tested in a mixture with another compound), for which the Potency is > 20.6 µM in test [3]; 0.316 µM [activator] (active) in [4]; 0.355 µM (active) in the test with 7G8; 11.2 µM (active) with DFO2036; 8.49 µM (active) in the test with DIV14; 12 µM (active) in the test on GB4. The Potency in the test on W2 is 1.69 µM (active). For the same compound, the call in [5] and in test [6] was inactive. In addition, the Potency result in test [1] was “inactive”.
On to `CC/C=C\C[C@H]1C(=O)CC[C@@H]1CC(=O)O`, for which the Potency in test [3] and in [7] was > 46 µM each time. Besides, the Potency result in test [4], in [8] and in [9] was “inactive” in each case. In addition, the result in test [5] and in test [10] was inactive.
Take `COC1C=CO[C@@]2(C)Oc3c(C)c(O)c4c(O)c(c5c(nc6cc(C)ccn65)c4c3C2=O)NC(=O)/C(C)=C\C=CC(C)C(O)[C@@H](C)C(O)C(C)[C@@H](OC(C)=O)C1C` (stereo partly drawn): the Potency entry in test [11] is “inactive”. Also, in test [6], the call was inactive. The Potency in the test with 7G8 is 3.16 µM (active); in the test on CP215, 13.5 µM (active); in the test with DIV14, 1.07 µM (active); in the test with GB4, 3.79 µM (active); in the test with W2, 1.9 µM (active).
For the compound `CC1(C)OC2CO[C@]3(COS(N)(=O)=O)OC(C)(C)OC3C2O1` (stereo partly drawn), the Potency entry (in test [8]; in test [2]; with CP215; with DIV14; in the test on GB4; in the test on W2) was “inactive” each time. Further, in [6], the compound was called inactive.
In the case of `OCC1O[C@H](OC2C(CO)O[C@@](O)(CO)C2O)C(O)C(O)C1O` (stereo partly drawn), the Potency entry (in [8]; in [1]; in test [2]; with 7G8; in the test on CP215; in the test on DFO2036) was “inactive” each time. Further, the Potency entry in the test on DIV14, with GB4 and with W2 was “inactive” each time. Also, the compound was classed as inactive in test [6].
Regarding `C/C(=C\CNc1ncnc2nc[nH]c12)CO`, the Potency in test [3] and in test [7] was > 46 µM throughout. Also, the Potency entry in [4], in test [8] and in [9] was “inactive” each time. Also, the outcome in test [5] and in test [10] was inactive.
For the compound `CCOC(=O)C1=CC(OC(CC)CC)C(NC(C)=O)C(N)C1` (stereo not drawn), the Potency entry (in [11]; in test [1]; in test [2]; in the test with CP215) was “inactive” in each case. Also, in the test with W2, the Potency was 6.75 µM (active).
As for `Cc1cc(O)c(C=O)c2c1C(=O)Oc1c(C)c(O)c3c(c1O2)C(O)OC3=O` (stereo not drawn), the Potency entry in test [11] is “inactive”.
Take `COc1ccc(CC(N)C(=O)NC2C(CO)OC(n3cnc4c(N(C)C)ncnc43)C2O)cc1` (stereo not drawn): the Potency entry in test [1] was “inactive”. The Potency was 1.28 µM (active) in test [2]; 0.316 µM (active) in the test with 7G8; 1.07 µM (active) with CP215; 0.953 µM (active) in the test with DIV14; 0.675 µM (active) in the test with GB4; 0.338 µM (active) with W2.
